In PubChem BioAssay one finds z-score and composite z-score data, which are given here for 12 molecules.

A short description of assay [1]: HepG2 liver cancer cell viability effects, profiling panel, resazurin fluorescence, 24 h, PK04 Diversity Set (AID 1172). Also: test concentration not given here. Conditions: higher = more signal. (In general: Alamar Blue is a resazurin reagent that responds to reducing activity.)
Assay [2] is described as follows: basal S. cerevisiae growth modulation, no modifier, primary screen, OD600, strain BY4716, 24 h, basal condition (AID 1173). Particulars: OD600, 24 h, higher = more signal, called active from +8 up or from −8 down.
The nature of assay [3]: MM1S myeloma cell viability, profiling panel, resazurin fluorescence, basal, 24 h, PK04 Diversity Set (AID 1174).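 Also: MM1S multiple myeloma cell line; test concentration not given here.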 Conditions: higher = more signal, called active from +8 up or from −8 down.
Assay [4] addresses Dihydroorotate dehydrogenase (quinone), mitochondrial (Plasmodium falciparum (isolate 3D7)) (UniProt Q08210). Kind of assay: PfDHODH enzyme inhibitors, primary screen, biochemical, C-terminal His tag, absorbance 600 nm (AID 1175).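 Also: recombinant parasite enzyme with a five histidine tag at its C terminus; test concentration not given here.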 Conditions: DCIP absorbance 600 nm, higher = more signal, called active from +8 up or from −8 down.
Assay [5] in a line: P. aeruginosa biofilm formation inhibitors, primary screen, strain PAO1, LB-PBS medium, absorbance 600 nm (AID 1176). Also: test concentration not given here. Particulars: P. aeruginosa PAO1 growth/biofilm, A600, 12 h; higher = more signal.
Assay [6] can be described thus: S. cerevisiae RM11-1a growth modifiers, primary screen, strain RM11-1a, OD600, basal, 24 h (AID 1177).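 Also: cultures grown under basal conditions with no added stressor; test concentration not given here.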 Conditions: OD600, 24 h, higher = more signal, called active from +8 up or from −8 down.
The nature of assay [7]: E. coli acrAB mutant growth effects, primary screen, E. coli filamentation inducers, strain DRC39, OD650, 24 h (AID 1178).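 Also: growth measured as culture turbidity by optical density at 650 nm; test concentration not given here.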 Conditions: higher = more signal, called active from +8 up or from −8 down.
A short description of assay [8]: E. coli acrAB mutant growth effects, primary screen, E. coli filamentation inducers, strain DRC39, OD650, 48 h (AID 1179).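 Also: screen aims at cell division blockers that make cells filament.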 Particulars: E. coli DRC39 delta-acrAB growth, higher = more signal, called active from +8 up or from −8 down.
The nature of assay [9]: RPMI8226 myeloma cell viability, profiling panel, resazurin fluorescence, basal, 24 h, PK04 Diversity Set (AID 1180).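 Also: RPMI8826 multiple myeloma cell line at 5000 cells per well; test concentration not given here.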 Conditions: higher = more signal.
The target of assay [10] is E3 ubiquitin-protein ligase XIAP (Homo sapiens) (UniProt P98170). Kind of assay: XIAP binders, primary screen, biophysical, small-molecule microarray, fluorescence 635 nm (AID 1181).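 Also: score merges 667 nm emission and signal to noise over triplicate slides.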 Conditions: small-molecule microarray binding, higher = more signal.
E3 ubiquitin-protein ligase XIAP (Homo sapiens), sequence (P98170 whole entry, looked up): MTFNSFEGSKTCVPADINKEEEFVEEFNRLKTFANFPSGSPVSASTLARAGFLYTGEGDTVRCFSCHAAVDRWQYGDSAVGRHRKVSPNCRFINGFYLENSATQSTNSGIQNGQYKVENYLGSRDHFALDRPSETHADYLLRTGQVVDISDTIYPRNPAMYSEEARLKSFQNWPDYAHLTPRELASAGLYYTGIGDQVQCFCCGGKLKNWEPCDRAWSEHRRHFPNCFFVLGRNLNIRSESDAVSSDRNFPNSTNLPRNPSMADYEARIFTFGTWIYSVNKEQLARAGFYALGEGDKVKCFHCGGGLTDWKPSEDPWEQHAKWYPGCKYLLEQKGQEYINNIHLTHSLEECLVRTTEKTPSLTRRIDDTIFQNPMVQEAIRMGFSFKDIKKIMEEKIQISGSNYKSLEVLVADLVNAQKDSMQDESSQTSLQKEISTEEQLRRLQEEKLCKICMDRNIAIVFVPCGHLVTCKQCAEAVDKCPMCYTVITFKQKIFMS

Molecules are shown by their SMILES. The source made the active and inactive calls. Unless noted, no rule for the calls is given here.

Dihydroorotate dehydrogenase (quinone), mitochondrial (Plasmodium falciparum (isolate 3D7)), sequence (Q08210 whole entry, looked up): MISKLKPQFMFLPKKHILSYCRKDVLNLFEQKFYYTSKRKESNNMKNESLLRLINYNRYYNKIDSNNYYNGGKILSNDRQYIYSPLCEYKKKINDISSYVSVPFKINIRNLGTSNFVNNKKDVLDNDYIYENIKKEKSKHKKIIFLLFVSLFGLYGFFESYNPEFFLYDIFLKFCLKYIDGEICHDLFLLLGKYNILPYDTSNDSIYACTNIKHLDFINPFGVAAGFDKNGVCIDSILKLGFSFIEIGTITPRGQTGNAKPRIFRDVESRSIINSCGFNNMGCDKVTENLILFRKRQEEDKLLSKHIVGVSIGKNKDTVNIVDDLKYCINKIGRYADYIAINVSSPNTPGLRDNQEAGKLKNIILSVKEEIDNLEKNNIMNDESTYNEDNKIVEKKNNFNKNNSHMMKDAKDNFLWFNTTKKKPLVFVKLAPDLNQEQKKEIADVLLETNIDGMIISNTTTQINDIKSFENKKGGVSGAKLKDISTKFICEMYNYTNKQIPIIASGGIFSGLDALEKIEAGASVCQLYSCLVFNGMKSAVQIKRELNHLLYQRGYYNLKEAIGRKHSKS

In the case of `CCC[C@@H]1C[C@@]1(CCC)[C@@H](NC(=O)c1ccco1)c1ccc(Cl)cc1`, the z-score was 1.6 in assay [1]; 0.614 (inactive) in assay [2]; 0.254 (inactive) in assay [3]; 0.439 (inactive) in assay [5]; 0.288 (inactive) in assay [6]; -0.195 (inactive) in [7]. In addition, the results for the z-score in assay [8] and in assay [9] were 0.105 (inactive) and -1.67, respectively. For the same molecule, the composite z-score is -0.152 (inactive) in assay [4] and -0.683 in assay [10].
In the case of `CCCC=C(CCC)[C@@H](NS(=O)(=O)c1ccccc1)c1ccc(C(F)(F)F)cc1`, the z-score is -0.574 in assay [1]; 0.892 (inactive) in assay [2]; -2.56 (inactive) in [3]; -0.415 (inactive) in assay [5]; 1.07 (inactive) in assay [6]; -0.28 (inactive) in [7]. For the same molecule, the z-score in assay [8] is -0.428 (inactive); in assay [9], -3.59. The results for the composite z-score in [4] and in assay [10] were -0.62 (inactive) and 0.0039, respectively.
For `CCCNC(=O)[C@@]1(Sc2ccc(C)cc2)CC(=O)N(Cc2ccccc2)[C@@H]1c1ccc(CO)cc1I`, the z-score is -0.38 in [1]; -2.59 (inactive) in [2]; -3.26 (inactive) in assay [3]; 1.14 (inactive) in assay [5]; -0.598 (inactive) in assay [6]; 0.214 (inactive) in assay [7]. Moreover, the z-score was 0.0547 (inactive) in assay [8] and -2.81 in assay [9]. Also, the values for the composite z-score in [4] and in assay [10] were -11.5 (active) and 0.0471, respectively.
As for `CC(C)CCC[C@@H](C)[C@H]1CC[C@@]2(C)C3=C(CC[C@]12C)[C@@]1(C)CC[C@H](OC(=O)C(C)(C)C)C(C)(C)C1CC3` (stereo not given in full), the z-score in assay [1] was 0.411; in [2], -0.743 (inactive); in assay [3] it was 0.0609 (inactive); in assay [5], 1.65 (inactive); in assay [6] it was -4.69 (inactive); in [7], 1.41 (inactive). Besides, the z-score in [8] was -0.805 (inactive); in [9], 0.662. Further, the composite z-score is -2.48 (inactive) in assay [4] and 0.0356 in assay [10].
Regarding `C[C@@]1([C@@H](NC(=O)c2cccs2)c2ccc(-c3ccccc3)cc2)C[C@H]1C1CCCCC1`, the z-score in assay [1] was 0.133; in assay [2], 0.774 (inactive); in assay [3], -0.0911 (inactive); in assay [5], 2.3 (inactive); in assay [6] it was 0.548 (inactive); in [7], 0.0767 (inactive). The z-score was -0.483 (inactive) in assay [8] and 0.689 in [9]. In addition, the composite z-score was -3.3 (inactive) in assay [4] and 0.246 in [10].
As for `COc1ccccc1CN1C(=O)c2ccccc2[C@](Cc2ccccc2I)(C(=O)NCCN2CCOCC2)[C@@H]1c1ccc(CO)cc1`, the z-score in assay [1] is -2.07; in [2], -0.261 (inactive); in assay [3], -0.914 (inactive); in assay [5] it was 0.817 (inactive); in [6] it was -0.897 (inactive); in assay [7], 0.533 (inactive). The z-score in assay [8] is 0.908 (inactive); in assay [9], -1.66. The composite z-score in assay [4] was -1.1 (inactive); in assay [10] it was -0.108.
Consider `CC(C)c1ccc(NN2C(C(O)c3ccccn3)C=CC3C(=O)N(c4ccccc4)C(=O)C32)cc1` (stereo not given), for which the z-score in [1] was -0.981; in [2] it was -0.147 (inactive); in assay [3] it was -1.17 (inactive); in assay [5], 0.0895 (inactive); in [6] it was 1.92 (inactive); in assay [7], 0.235 (inactive). Moreover, the z-score was 0.0644 (inactive) in assay [8] and -0.698 in assay [9]. The composite z-score in [4] is 1.87 (inactive); in [10], -0.0559.
Take `CCOC(=O)C[C@H]1[C@H](OC(=O)c2ccc(C(=O)c3ccccc3)cc2)[C@@H](NC(=O)C2CCCCC2)c2cc(OCCCO)ccc2N1C(=O)Cc1ccc(OC)cc1`: the z-score was -0.531 in [1]; -0.741 (inactive) in [2]; -0.28 (inactive) in assay [3]; -0.346 (inactive) in [5]; -0.0363 (inactive) in assay [6]; -0.29 (inactive) in [7]. For the same molecule, the z-score in assay [8] is 0.162 (inactive); in assay [9], -0.353. The composite z-score is -0.085 (inactive) in [4] and -0.141 in assay [10].
With `NC(=O)[C@H]1[C@@H]2C(=O)O[C@@H](c3ccccc3)[C@@H](c3ccccc3)N2[C@@H](c2ccc(O)cc2)[C@]12C(=O)Nc1ccc(C#CC3(O)CCCCCC3)cc12`, the z-score in [1] was -0.518; in assay [2], -0.475 (inactive); in [3], 0.522 (inactive); in [5], 0.738 (inactive); in [6], -0.323 (inactive); in [7] it was 0.249 (inactive). Further, the z-score in [8] is -0.815 (inactive); in [9], 0.159. The composite z-score is -0.885 (inactive) in [4] and -0.102 in assay [10].
In the case of `COc1ccc([Si](C)(C)[C@@H]2[C@@H](CC(=O)N3Cc4ccccc4C[C@H]3CO)O[C@]3(C(=O)N(Cc4cccc(N5CCCCC5=O)c4)c4ccccc43)[C@H]2C)cc1`, the z-score was -1.16 in assay [1]; 0.0062 (inactive) in assay [2]; -3.09 (inactive) in assay [3]; 0.331 (inactive) in assay [5]; 1.98 (inactive) in [6]; -0.453 (inactive) in [7]. For the same molecule, the z-score in assay [8] was -0.878 (inactive); in assay [9], -2.15. For the same molecule, the composite z-score in assay [4] is -1.02 (inactive); in assay [10], -0.148.
Turning to `O=c1c2ccc(Br)cc2nc(-c2ccccc2)n1Cc1cccc(O)c1`, the z-score in [1] was -0.187; in assay [2], -2.04 (inactive); in [3] it was -1.1 (inactive); in assay [5] it was 0.186 (inactive); in assay [6] it was 0.159 (inactive); in assay [7], 0.362 (inactive). The z-score in assay [8] was 0.39 (inactive); in assay [9], -0.0974. Besides, the composite z-score was 0.515 (inactive) in assay [4] and -0.151 in assay [10].
On to `COC(=O)[C@@]1(Cc2ccc(F)cc2)[C@H]2c3cc(C(=O)N4CCCC4)n(Cc4ccccc4)c3C[C@H]2CN1C(=O)c1ccccc1`, for which the z-score in [1] is 0.155; in assay [2] it was 1.38 (inactive); in assay [3] it was -0.874 (inactive); in [5], -0.526 (inactive); in assay [6], 0.669 (inactive); in [7], 0.392 (inactive). Besides, the z-score is -0.406 (inactive) in [8] and -0.922 in [9]. In addition, the figures for the composite z-score in [4] and in [10] were 0.335 (inactive) and -0.146, respectively.
